The text below walks through data of PubChem BioAssay (Tox21).

Records with an inconclusive call do not appear. A call without a number means that no potency is given here. Calls of active or inactive are those of the source. The call rests on the fitted dose curve; in most records, active means well fitted inhibition curve with a large enough effect in the repeat runs; inconclusive means weak or mixed curves; inactive means no such curve, though single readings can be large or run the other way.
Potency means the concentration at half of the fitted maximal effect.

The target in the experiment is Cytochrome P450 3A4 (Homo sapiens) (UniProt P08684). In words: Cytochrome P450 Family 3 Subfamily A Member 4 (CYP3A4) small molecule antagonists: luciferase reporter qHTS assay (AID 1671201). Further: nearly all actives have a fitted effect of over 50% in size. The conditions noted are these: P450-Glo CYP3A4 enzyme, luciferin luminescence, 1 h; series mostly up to 115 µM. The source says: National Center for Advancing Translational Sciences [NCATS]
Cytochrome P450 3A4 (Homo sapiens), sequence (P08684 whole entry, looked up): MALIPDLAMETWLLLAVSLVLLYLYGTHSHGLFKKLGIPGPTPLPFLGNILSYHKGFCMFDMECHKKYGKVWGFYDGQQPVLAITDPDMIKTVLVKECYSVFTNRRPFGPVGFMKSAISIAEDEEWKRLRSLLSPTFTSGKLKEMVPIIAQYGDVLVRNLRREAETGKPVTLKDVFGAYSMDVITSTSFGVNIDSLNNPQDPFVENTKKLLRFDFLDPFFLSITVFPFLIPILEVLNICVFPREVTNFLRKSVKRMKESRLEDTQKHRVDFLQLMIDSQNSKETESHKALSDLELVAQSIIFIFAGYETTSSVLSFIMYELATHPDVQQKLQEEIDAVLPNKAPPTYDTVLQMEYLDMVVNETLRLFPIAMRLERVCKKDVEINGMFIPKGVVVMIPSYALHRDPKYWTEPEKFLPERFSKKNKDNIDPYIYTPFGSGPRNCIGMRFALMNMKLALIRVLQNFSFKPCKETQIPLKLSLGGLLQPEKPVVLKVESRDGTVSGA
U.S. Environmental Protection Agency [EPA]
National Institutes of Environmental Health Sciences [NIEHS]
National Toxicology Program [NTP]
U.S. Food and Drug Administration [FDA]
Cytochrome P450 (CYP) enzymes are membrane-bound hemeproteins that play a key role in metabolism of drugs and xenobiotics. Evaluation of the effect of chemicals on CYP isozymes is useful to minimize the adverse drug reactions and toxicities in drug development process. Tox21 chemicals were tested for their effect on CYP enzyme activities by using P450-Glo (TM) screening systems (Promega Corporation, Madison, WI). These systems provide a luminescent method containing proluciferin substrates and are converted to luciferin products by CYP isozymes. The luciferin products formed are detected with a luciferin detection reagent, and the amount of light produced is proportional to CYP activity. P450-Glo (TM) CYP3A4 screening system (Catalog. No. V9910) was used to detect the compounds that interfere in CYP3A4 activity. The positive control compound used for CYP3A4 assay is ketoconazole (Sigma-Aldrich, St. Louis, MO).
Tox21 Assay Protocol Summary:
Two ul of enzyme-substrate mix was dispensed into medium binding white/solid 1536-well plates (Greiner Bio-One North America Inc., Monroe, NC) using a BioRaptr Flying Reagent Dispenser (FRD, Beckman Coulter, Brea, CA). Compounds dissolved in DMSO and positive control (ketoconazole) were transferred to the assay plates at 23 nl using a Pintool station (Wako, San Diego, CA). The assay plates were incubated at room temperature for 10 min. Then 2 ul of NADPH regeneration solution was added to each well of the assay plates using an FRD and incubated at room temperature for 1 h. The reaction was stopped by adding 4 ul of detection reagent using an FRD and after 20 min incubation at room temperature the luminescence signal was measured using a ViewLux plate reader (Perkin Elmer, Shelton, CT). Data were expressed as relative luminescence units.
For orientation: Reporter assays use an easily measured gene product as a stand-in for the process of interest.
As to `CCOc1ccc(OCC)c(Cl)c1`, the Potency result is “inactive”.

For the compound `CC(C)CCCCCCc1ccc(OCCOCCO)cc1`, the Potency entry is “inactive”.

As for `CCC(=O)Nc1ccc(O)cc1`, the Potency result is “inactive”.

Regarding `COc1ccc(Nc2ccc(OC)cc2)cc1`, the Potency was 18.2 µM (active).

With `CC(C)CC(=O)OCc1ccccc1`, the Potency result was “inactive”.

As for `CCOC(=O)C1CC(=O)C(=C(O)C2CC2)C(=O)C1` (stereo not given), the Potency result was “inactive”.

Turning to `CCOC(=O)c1ccccc1O`, the Potency result is “inactive”.

As to `CCCNC(C)C(=O)Nc1c(C)csc1C(=O)OC` (stereo not given), the Potency result was “inactive”.

On to `CCC(=O)c1ccc2c(c1)N(CCCN(C)C)c1ccccc1S2`, for which the Potency entry is “inactive”.

As for `CC(C)C1=CC2=CC[C@@H]3[C@](C)(CCC[C@@]3(C)C(=O)O)[C@H]2CC1`, the Potency is 35.6 µM (active).

`CC(C)=CCCC(C)CCOC=O` (stereo not given): the Potency is 35.6 µM (active).

As to `O=C(O[C@@H](C(=O)O)[C@@H](OC(=O)c1ccccc1)C(=O)O)c1ccccc1`, the Potency entry was “inactive”.

Regarding `CC(C)Nc1nc(N)nc(Cl)n1`, the Potency entry was “inactive”.

As for `CCCCCCCCCCCCOCCOS(=O)(=O)O`, the Potency result was “inactive”.

`COc1ccccc1N1CCN(CCCNc2cc(=O)n(C)c(=O)n2C)CC1`: the Potency entry was “inactive”.

On to `Cc1nc(-c2ccccn2)ncc1C(=O)Nn1cc(C)c2cc(F)ccc21`, for which the Potency is 7.96 µM (active).

Take `Cc1ncc(CO)c(CN)c1O`: the Potency result was “inactive”.

In the case of `O=C1CCCCCCCCCCC(=O)OCCO1`, the Potency is 31.7 µM (active).

Take `CN(C)CCOc1ccccc1Cc1ccccc1`: the Potency result was “inactive”.

On to `Cc1c[nH]c(=S)[nH]c1=O`, for which the Potency entry was “inactive”.

With `CN1CCN(N)CC1`, the Potency result is “inactive”.

On to `C=CC1CO1` (stereo not given), for which the Potency entry is “inactive”.

In the case of `CCCOCCC`, the Potency entry was “inactive”.

With `CO[C@@]1(NC(=O)CSCC#N)C(=O)N2C(C(=O)O)=C(CSc3nnnn3C)CS[C@@H]21`, the Potency entry is “inactive”.

For the compound `O=C1CCN(c2ccccc2)N1`, the Potency is 35.7 µM (active).

For `CCCc1c2oc(C(=O)O)cc(=O)c2cc2c(=O)cc(C(=O)O)n(CC)c12`, the Potency result was “inactive”.

With `COc1cc2c(cc1N)oc1ccccc12`, the Potency was 7.25 µM (active).

With `O=c1[nH]cnc2c1ncn2[C@@H]1O[C@H](CO)[C@@H](O)[C@H]1O`, the Potency entry was “inactive”.

Consider `COC(=O)/C=C(/C)N`, for which the Potency entry is “inactive”.

As to `O=C(Cl)c1cccc([N+](=O)[O-])c1`, the Potency entry is “inactive”.

As for `OC[C@H]1O[C@@H](O[C@H]2[C@H](O)[C@@H](O)[C@H](O)O[C@@H]2CO)[C@H](O)[C@@H](O)[C@H]1O`, the Potency result is “inactive”.

For the compound `Cc1ccc(C=O)s1`, the Potency entry was “inactive”.

`CCN(CC)CCOc1ccc(Cc2ccccc2)cc1`: the Potency result is “inactive”.

Take `CCCCNc1ccc(C(=O)OCCN(CC)CC)cc1`: the Potency entry was “inactive”.

For the compound `O=C1CCCCC1C1CCCCC1` (stereo not given), the Potency result was “inactive”.

Take `OCCN(CCO)CCN(CCO)CCO`: the Potency result was “inactive”.

Consider `CC(=O)Nc1ccc(C)c(Cl)c1`, for which the Potency is 39.9 µM (active).

Take `CCCC(CCC)(C(=O)OCC)C(=O)OCC`: the Potency result is “inactive”.

Turning to `CCOC(=O)NCCC[Si](OCC)(OCC)OCC`, the Potency was 39.9 µM (active).

As to `NC(=O)NS(=O)(=O)c1ccc(Cl)cc1`, the Potency result is “inactive”.
